Compound activity (PubChem BioAssay)
Most compounds without a hit are left out; they make up all but 4.8% or so of the library.
DAX1 inh-1: DAX1 (NR0B1) inhibition, primary screen; HEK293T StAR-luciferase reporter, SF-1/DAX-1 repression relief; inhibition, % at 6.8 µM; 370,000 tested, 1.1% active;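 active = inhibition above the mean over all tested compounds plus 3 SD, cut at about 3.6% in these data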;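 note: 0% = DAX-1 cells with DMSO and 100% = cells lacking DAX-1 with DMSO; higher inhibition means more luminescence from relief of DAX-1 repression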
ssDAF12 agonist: S. stercoralis DAF-12 activation, primary screen | HEK293 ssDAF-12/GRIP1 lit1-tk-luc reporter, luminescence; % of 3 µM dafachronic acid response | activation, % at 6.8 µM | 370,000 tested, 1% active | AID 652126;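 active = activation above the mean over all tested compounds plus 3 SD, cut at about 0.9% in these data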;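 note: 0% = DMSO-only wells and 100% = 3 µM delta7-dafachronic acid wells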
hcDAF-12 act: H. contortus DAF-12 activation, primary screen; 370,000 tested, 1.4% active; activation, % at 6.8 µM; HEK293 hcDAF-12 lit1-tk-luc reporter, luminescence; 0% DMSO, 100% Δ7-dafachronic acid;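 active = activation above the mean of all tested compounds plus 3 SD, cut at about 5.5% in these data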;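 note: 100% = response to 3 µM Δ7-dafachronic acid high control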
DAX1 inh-2: inhibits human nuclear receptor DAX1. P51843. HEK293 Gal4-DAX1 luciferase reporter, luminescence. inhibition, % at 6.75 µM. 340,000 tested, 0.99% active. AID 504766;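 active = inhibition above the mean over all tested compounds plus 3 SD, cut at about 4.2% in these data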;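 note: 0% = DAX1-transfected cells with DMSO and 100% = empty-vector control cells with DMSO; inhibition shows as a rise in luminescence from relieved DAX1 repression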
hgDAF-12 ag: agonists of H. glycines DAF-12 nuclear receptor. HEK293 GAL4-hgDAF12 UAS-luciferase reporter, agonist luminescence; normalized to butyrate control. activation, % at 6.8 µM. 370,000 tested, 1.8% active;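 active = activation above a cutoff set at the mean of all screened compounds plus 3 SD, cut at about 10% in these data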;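 note: 0% = DMSO wells and 100% = sodium butyrate wells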
SMARCA2 act: SMARCA2 function activation, primary screen | 370,000 tested, 1% active | MG213 cells, MMTV-luciferase reporter, dexamethasone, overnight | activation, % at 9.1 µM; in the data active = activation above about 7.8%;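 note: 0% = vehicle wells and 100% = reference activator wells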
DAX1 inh confirm: NR0B1 (human) inhibition, confirmation; shares compounds with DAX1 inh-1; HEK293T StAR-promoter luciferase reporter, SF-1/DAX-1 repression; inhibition, % at 6.8 µM; 2,400 tested, 87% active; AID 652134;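 active = inhibition above the average of every tested compound plus 3 SD, cut at about 3.8% in these data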;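 note: 0% = DAX-1 cells with DMSO and 100% = no DAX-1 control cells with DMSO; active compounds raise luminescence by relieving repression of the StAR reporter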
Target sequence (P51843 whole entry, looked up): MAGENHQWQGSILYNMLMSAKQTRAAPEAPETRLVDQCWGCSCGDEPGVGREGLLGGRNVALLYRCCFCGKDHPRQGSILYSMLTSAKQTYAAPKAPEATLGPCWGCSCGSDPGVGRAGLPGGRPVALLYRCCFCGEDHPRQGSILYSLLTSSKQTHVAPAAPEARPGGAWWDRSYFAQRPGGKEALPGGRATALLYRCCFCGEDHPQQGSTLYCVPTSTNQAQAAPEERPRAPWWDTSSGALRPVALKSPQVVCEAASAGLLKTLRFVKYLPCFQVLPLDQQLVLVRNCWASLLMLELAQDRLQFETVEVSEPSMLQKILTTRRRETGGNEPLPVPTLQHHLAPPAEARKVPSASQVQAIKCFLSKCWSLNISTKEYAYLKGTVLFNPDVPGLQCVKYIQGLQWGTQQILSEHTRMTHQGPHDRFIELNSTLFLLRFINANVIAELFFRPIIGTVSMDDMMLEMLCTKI
SF1 mutant ctr: nonselective inhibitor or artifact in SF-1 mutant DAX1 counter-screen; shares compounds with DAX1 inh-1; HEK293 StAR-luciferase, SF-1 AF2 mutant, luminescence; inhibition, % at 6.8 µM; 2,400 tested, 78% active;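 active = inhibition above the mean of all tested compounds plus 3 SD, cut at about 3% in these data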;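 note: 0% = DAX-1 transfected cells with DMSO and 100% = cells without DAX-1 with DMSO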
Numbers without * were called inactive.

What do the screens show for `O=C(NCCc1ccccc1Cl)[C@@H]1CCCN1C(=O)[C@@H](NS(=O)(=O)c1ccc(F)cc1F)c1ccccc1`?
DAX1 inh-1: 0; ssDAF12 agonist: -1; hcDAF-12 act: 0; hgDAF-12 ag: -6; SMARCA2 act: -2

Results for CC(=O)c1cccc(NC(=O)c2cccc(NC(=O)c3ccco3)c2)c1 ?
DAX1 inh-1: -1; ssDAF12 agonist: -2; hcDAF-12 act: -1; DAX1 inh-2: -1; hgDAF-12 ag: 0; SMARCA2 act: -4

What do the screens show for `S=C(NCCc1ccc(Cl)cc1)NC1CCCCC1`?
DAX1 inh-1: 5.0*; ssDAF12 agonist: 1; hcDAF-12 act: 4; DAX1 inh-2: 4; hgDAF-12 ag: 5; SMARCA2 act: 3; DAX1 inh confirm: 2; SF1 mutant ctr: 3.0*

How did O=C(CSc1nnc(-c2cccs2)o1)Nc1cccc2ccccc12 do in these assays?
DAX1 inh-1: -2; ssDAF12 agonist: -2; hcDAF-12 act: -1; hgDAF-12 ag: -1; SMARCA2 act: -4

What do the screens show for `COc1ccc(NC(=O)CN(C)C(=O)CSc2nc3ccccc3s2)cc1`?
DAX1 inh-1: 5.0*; ssDAF12 agonist: 1; hcDAF-12 act: 4; DAX1 inh-2: 2; hgDAF-12 ag: 8; SMARCA2 act: -1; DAX1 inh confirm: 2; SF1 mutant ctr: 2

What do the screens show for `COc1ccc(-c2oc3c(c2C#CC2(O)CCCCC2)C(OC)CCC3)cc1` (stereo unspecified)?
DAX1 inh-1: 5.6*; ssDAF12 agonist: -1; hcDAF-12 act: -2; hgDAF-12 ag: 3; SMARCA2 act: 5; DAX1 inh confirm: -1; SF1 mutant ctr: -1

How did COc1ccccc1NC(=S)NNC(=O)c1ccncc1 do in these assays?
DAX1 inh-1: 0; ssDAF12 agonist: -1; hcDAF-12 act: -1; DAX1 inh-2: -1; hgDAF-12 ag: 4; SMARCA2 act: 4

How did COc1cccc(N2CCN(CC(=O)NCc3cccc(OC)c3OC)CC2)c1 do in these assays?
DAX1 inh-1: -1; ssDAF12 agonist: -2; hcDAF-12 act: 0; hgDAF-12 ag: 0; SMARCA2 act: -6

How did CC(C)c1ccc(/C=C2\SC(=O)N(CC(=O)NCCCn3ccnc3)C2=O)cc1 do in these assays?
DAX1 inh-1: 6.8*; ssDAF12 agonist: 0; hcDAF-12 act: 3; DAX1 inh-2: 1; hgDAF-12 ag: 11*; SMARCA2 act: 2; DAX1 inh confirm: 6.2*; SF1 mutant ctr: 6.5*

Results for COc1ccccc1C(=O)N1CCN(C(=O)[C@@H](Cc2ccccc2)NC(=O)[C@H]2O[C@@H](n3ccc(=O)[nH]c3=O)[C@H](O)[C@@H]2O)CC1 ?
DAX1 inh-1: 0; ssDAF12 agonist: -1; hcDAF-12 act: -1; hgDAF-12 ag: -1; SMARCA2 act: -4

Results for CC(=O)Nc1nnc(COc2ccc(Cl)cc2)s1 ?
DAX1 inh-1: 5.5*; ssDAF12 agonist: 1; hcDAF-12 act: 3; DAX1 inh-2: 2; hgDAF-12 ag: 13*; SMARCA2 act: 5; DAX1 inh confirm: 6.2*; SF1 mutant ctr: 3.0*

What do the screens show for `CC(C)(C)OC(=O)NCc1ccccc1/C=C/S(=O)(=O)NCCc1ccccc1`?
DAX1 inh-1: -2; ssDAF12 agonist: -2; hcDAF-12 act: -4; hgDAF-12 ag: 0; SMARCA2 act: -7

Results for COc1ccc(/C=C/c2cc(C(=O)O)c3ccccc3n2)cc1 ?
DAX1 inh-1: 4.5*; ssDAF12 agonist: 1.0*; hcDAF-12 act: 6.0*; DAX1 inh-2: 0; hgDAF-12 ag: 13*; SMARCA2 act: 3; DAX1 inh confirm: 9.8*; SF1 mutant ctr: 3.2*
